From the supplement of paper PMC12632987
The full ranking holds about 2,300 sequences; the median of “median log2 fold change of GCK-ALFA target abundance (FLAG IP / Myc IP barcode read proportion)” is about 0.095, and the lowest 2% start at about -0.47. What follows is part of a selection rich in the lowest values, with near analogues and random picks from the rest.

B1: LC3A_free_39_2288 (protein)
chain: SMEELEKAVKRLAELLDKIEGVTEEEKQTILEAAKKSLETAKAILEALETIEKDGGDVAEAAKRIAAKIKELEAAGKSLEEMTEEIIALTKDLVNLIPID
B2: LC3A_3_1447 (protein)
chain: AEELREEALELLRERGASPETIAAAEELFDALIEKGYLEAMELVLEFLKEVKDASDEFLLETFKDLLELVLTSDDSPEEMKKKIEEELSAFRSELEIEEL
B3: LC3A_3_1875 (protein)
chain: MDEKIEETIELLKEAGASEETIEKFEEVAELLKERGYEEALETLIEEVKKLAGTSDEILLDFLEEVLEVLKTKDLSEEELIEEIKRIARLALNEAEIIEL
B4: LC3A_3_1892 (protein)
chain: LEERVEETVERLKEAGASEETIELFLEAAELLLERGYYEALETLIDEVEELIDLPDEILLDFLEEVLEVLETEDLSEEELIERIKELARLAKNEGEIEEL
B5: LC3A_3_1891 (protein)
chain: LEERIERTEELLREKGASEETIELFRKVMELLKARGYEEALKTLIEEVEELADLPDEILLDFLEEVLEVLETEDLSEEELIKKIKELARLARNEGEIIEL
B6: LC3A_28_685 (protein)
chain: SKTEEDLKKALEEAEEALKKGEPTVVRINVYGDVTEEELEKVLKALEEIAKILNKIPGSAIIVDIDADVDEEFEDKIIDKAEELEKKYPNVTIIIALEER
B7: LC3A_28_1013 (protein)
chain: MSIVEETKKKIEEALKEAEKGEDAYLEVEITSEATQEEVEEVLELIEKAAKEVSKLPNVKLYVVIYDDSNQENHQLIVDAADRIEEKYPNVHVIVAYDDE
B8: LC3A_45_1937 (protein)
chain: MYLATIDLIVPRELAEEALALAEEIARELEEENDGKVEVDLETLRESYEATRDEEDVLLVVKIYAETEELALDVADRLVDRLRAALGPRVAAIISVEEVP
B9: LC3A_free_46_2420 (protein)
chain: MTLDIDIDVLAKTEETAKAVAKELTKTLEDTAKELGVKVEIKVEIEKLEDGTYYVHIDATFTGVTEEQAQQIEDKVIDKVEELEKKYPEILGSIISSELE
B10: LC3A_free_26_2152 (protein)
chain: DIFIDLVELDKAIELLEKALKLLEEDKNASEELKKLVKEALKKAEEMTLESLEEAKKLVEEALKLLEKDKSLSEEKKKELKKLLEEALKLLEKNIEIAKS
B11: LC3A_28_1030 (protein)
chain: AALKAAAAAALAEARAQFEAGEEAVVTLDVGDVPTAEAKAVVTAFLAELRALSAEYGGRKVSVVINYDGDQATLDAIIDAAEAAEAEDPNLTVIIAYADN
B12: LC3A_3_1549 (protein)
chain: MEELLEETLKRLKEAGASEEVIEAVRKALQALIDRGYEEALKEFAREVEELIGLPDEILLDFAEEVLRAIEEEDLNEEELIERIKEIATIAKNEGEIIEL
B13: LC3A_28_855 (protein)
chain: SETRKSIEEAREELEKAREAKEPAVITVTVTSDVTEEEVEEVIELIKEAAEASKEVPDLTLIIDFEGEIDPEHLNRITDAADEAIKKNPKLNVIFALDEE
B14: LC3A_147_414 (protein)
chain: TVVEIDILVKSKEAVEKIKERMKEIVKELKAKGYKVKLEIKVEEVEPGVYLVDITIEIEAETKEDAEAAANFVLDKIDEMEEELKDEILGSLISVEIEEK
B15: LC3A_127_214 (protein)
chain: EKEKLIKELLELIRKAQELLAKPDYDLEEIRKLLEEAIKVAKELLKLDERFKPVLEDLESALKLVDQMENLSPAEQEEARERVSMLLDGAEIELLSLELK
B16: LC3A_147_517 (protein)
chain: YLVEVEIDMLLKNSKELAEEIAKEIEERLKEKGYKVEVELEFEEDEDGTIFADITIKVEAETLEEAKEVANEILDIIDELLEKNKDKILGALISVSITKK
B17: LC3A_147_516 (protein)
chain: YKVTVEIDLLLKNSKELAEEMAEEIKEYLESKGYEVEVELEFEEDEDGTIFAKITITVKAETKEEAEKVANEVLEKIDELLEKYKDKILGALISVSIEEE
B18: LC3A_132_295 (protein)
chain: MEEKAEKYLKELKALIAAAKANIDDDAKVTALLKEIEAKIEEAEKELTPEEVAKVFEEVADELWALSQVFDAAGKEQLALEADGLAIEAASLALRAKEKI
B19: LC3A_45_1925 (protein)
chain: MWEATLDVLVPRELAEKAYATAKELMAELEAEHGPDLRVDWATLDESYAASKDEEDVYLEIRIYHPDEQVALDAADRLEDELNAALGGKASSIISLKKLP
B20: LC3A_free_8_2533 (protein)
chain: KREEFVNKALELLDEFEEEIRKKAKELGLDELDILDLELLIGSLKIEVVELRDKPMEEILKTIEEGLEEIIEEAKELSEELAEKVEELAEEILEELKEMM
B21: LC3A_147_503 (protein)
chain: YLLKVDIDIIVKNAEEEVKKMVEEIEEELKKKGFEVKVKINIEQLDENTTYISINIEVKAKTKEEAEEAANYIIDKFDKYLEENKDKILGALISVEIEKE
B22: LC3A_28_660 (protein)
chain: SATREAADAAIAAARAAAARGEPAVITLTVTGDATPEDIDYVLAALEEIAAILAPIPGSAIVIDLEAGVDPEHRQRIIDKAEELEKRYPNVTVIIAEEEE
B23: LC3A_3_1416 (protein)
chain: MEEAKKKALEALKKAGHSEETLKALNELVDLLEARGAEEEAKEVLELVLENKDISSELLLEVLNEAIELLTVKKLSPEEVIKELKEELRIARNEEEIIEL
B24: LC3A_3_1375 (protein)
chain: SEELIEETLAYLREKGKSEETLEAVRRAMEALAEKGYEEALKTFAELLKEMEDLPDEILLDFAEDVLEAVENEDLNEEELIEFIKEEARVARSEGEIIEL
B25: LC3A_free_8_2497 (protein)
chain: SRQEIVDRLLELIDELEEELEEKAKELGLSELDILDITLELGSLKAEIISNSDEPLEVIREELEEGLEEIIELTEELSEELEELAEEGAEKILEELEELE
B26: LC3A_28_1014 (protein)
chain: SHMEERVAALIAEIEAALAKGEYVVATLTITPEDSLEEVKAAMERVGKAALEAAKKGIVDVVVDLEKGVSQEKLDAVMEAADELEKKAPKLNVVIALEEE
B27: LC3A_free_0_2106 (protein)
chain: MTVVGEVLAITEKALTPEQLKKVKEEMEKIAKELEEEYGMKVEVTVKEVDGRTVFTLKFSKEGLSIEEAIEIVDEVADKLEEKLKELGADVTIYTSVYEE
B28: LC3A_17_542 (protein)
chain: MEEIKKELEELLKKLEKLVEKLAEYDPEKAKKLKKKLEEAKKLIKAGKLKEAAELLAEAAREAAEAWEELEPEYGTEASVYAMEASGLELEAIGILLKLD
B29: LC3A_17_544 (protein)
chain: MEELKKELEKLLKKLEELVKELEKYDPEKAKKLKKQLEEAKKLIKAGKLREAAELLAKAAREAADAFEKLEPKYGTKASVLAMEASGLELEAIRILLKLE

Target: MAP1LC3A, Q9H492
Test: median log2 fold change of GCK-ALFA target abundance (FLAG IP / Myc IP barcode read proportion) (log2 ratio); each designed protein is fused to an ALFA-tag nanobody in HEK293 cells to bring the named protein to FLAG-tagged glucokinase (GCK); Myc marks an untargeted standard; higher = target protein stabilised (more abundant)
Conditions: target protein: 3xFLAG-MCP-GCK-ALFA reporter; HEK293 landing pad (RPLP)
In short: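 An ALFA-nanobody-fused binder library was recombined into HEK293 landing-pad cells and induced with 2 μg mL^−1 doxycycline. Cells were transfected with a plasmid expressing a FLAG-tagged target and a Myc-tagged standard. After 48 h, lysates underwent anti-FLAG and anti-Myc immunoprecipitation, and circular RNA barcodes were reverse transcribed, amplified and sequenced. Target abundance is the per-binder median log2 ratio of FLAG to Myc barcode read proportions. Barcodes needed ≥10^−7 proportion in both replicates, binders ≥3 barcodes per replicate, and a 10^−6 pseudocount was added; the two replicates were pooled.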

Binder	median log2 fold change
B1	0.326
B2	0.173
B3	0.289
B4	-0.691
B5	-0.0314
B6	-0.264
B7	-0.261
B8	-0.359
B9	-0.177
B10	0.192
B11	-0.268
B12	0.258
B13	0.127
B14	-0.515
B15	0.409
B16	-0.778
B17	-0.0638
B18	0.0471
B19	-0.101
B20	-0.133
B21	-0.665
B22	0.104
B23	0.297
B24	0.306
B25	-0.679
B26	-0.297
B27	-0.0524
B28	-0.71
B29	0.0592
